A selection: hits, their analogues and other compounds. The true share with any hit is near 8%.
HT1080 IDH1KD tx – kills HT-1080 cells with IDH1 knockdown. Potency, µM (highest dose often 46.1 µM), inactives show at the highest dose activity, negative = toxicity, hits mostly cytotoxic. HT-1080 IDH1 knockdown viability, ATP luminescence, 48 h. 2% of 360,000 active;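 further: 0% = DMSO wells and -100% = cell-free medium wells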
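In this qHTS, HT-1080 cells depleted of IDH1 are exposed for 48 h at 37 °C to compound titrations. Toxicity is scored from CellTiter-Glo luminescence, with DMSO as full viability and medium alone as none.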
MCF10A rereplic – inducers of DNA re-replication in MCF 10A breast cells. MCF 10A DNA re-replication, Hoechst nuclear intensity, 48 h. Potency, µM (highest dose often 46.1 µM), for inactives: at the top dose activity, positive = re-replication, most hits filed as activators. 2.9% of 350,000 active; further: % of control where 0% means no effect; nearly all actives have a fitted effect of over 50% in size
HT1080NT lethal – kills 2HG-producing HT-1080-NT fibrosarcoma cells; HT-1080-NT fibrosarcoma viability, CellTiter-Glo ATP luminescence, 48 h; AID 686970; 1.6% of 360,000 active; Potency, µM (series often up to 46.1 µM), for the others: top-dose activity, negative = less viability, actives largely listed as cytotoxic;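 further: NT is the 2HG producing partner of a matched IDH1 knockdown line; 0% = DMSO-treated cells and -100% = media-only wells without cells; nearly all actives have a fitted effect of over 55% in size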
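Read-out is CellTiter-Glo luminescence after 10 minutes at room temperature, following 48 hours' compound treatment of HT-1080-NT cells (750 cells/well, RPMI, 5% FBS, 37 degrees C).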
KB-V1 MDR tox – kills drug-selected multidrug resistant KB-V1 cells; KB-V1 MDR cells viability, CellTiter-Glo, 72 h; Potency, µM (titrated, usually from 46.1 µM), most hits filed as cytotoxic; 3.4% of 400,000 active; AID 1347076; further: on the % scale 0 is the no-effect control and ±100 the full control effect; nearly all actives have a fitted effect of over 60% in size
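Compound-treated KB-V1 multidrug-resistant cells, 72 h, 37 degrees C; viability by CellTiter-Glo. Fitted qHTS curves give the values.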
KB-3-1 cytotox – kills parental KB-3-1 adenocarcinoma cells; KB-3-1 viability, CellTiter-Glo ATP luminescence, 72 h; Potency, µM (highest dose often 46.1 µM), actives largely listed as cytotoxic; 1.4% of 400,000 active; further: on the % scale 0 is the no-effect control and ±100 the full control effect; nearly all actives have a fitted effect of over 60% in size
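Multi-concentration cytotoxicity screen in KB-3-1 cells grown in DMEM lacking phenol red with 10% FBS. After 72 h at 37 °C with compound, ATP-dependent luminescence was recorded.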
SW480 rerep – induces DNA re-replication in SW480 colon adenocarcinoma cells | SW480 DNA re-replication, Hoechst DNA content imaging, 48 h | Potency, µM (titrated, usually from 46.1 µM), for inactives: top-dose re-replication activation, usual class: activators | 1.8% of 340,000 active; further: % of control where 0% means no effect; nearly all actives have a fitted effect of over 55% in size
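First, 250 cells per well were seeded. Next, compound or vehicle (23 nL) was pinned in, plates sat 48 hr at 37 C. Finally Hoechst was added for 40 min before fluorescence scanning.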
Starred values were filed as active, the others as inactive; [ ] = remark or other dose. The call rests on the fitted dose curve; in most records, active means well fitted curve in the direction sought with a large enough effect; inconclusive means small, poorly fitted or top-dose-only effect, or another doubt; inactive means no such curve, though single readings can be large; an effect the other way counts as inactive or inconclusive. Potency means the concentration at half of the fitted maximal effect.

What do the screens show for `CC[N+](C)(CC)CCOC(=O)C(O)(c1ccccc1)c1ccccc1`?
MCF10A rereplic: 4%; SW480 rerep: 0%

What do the screens show for `C[C@@H]1CC[C@H]2[C@@H](C)C(=O)O[C@@H]3O[C@@]4(C)CC[C@@H]1[C@]32OO4`?
HT1080 IDH1KD tx: -13%; MCF10A rereplic: -14%; HT1080NT lethal: -2%; KB-V1 MDR tox: inconclusive; KB-3-1 cytotox: inactive; SW480 rerep: inconclusive

What do the screens show for `CC(=O)OC(C)(C)/C=C/C(=O)[C@](C)(O)[C@H]1[C@H](O)C[C@@]2(C)[C@@H]3CC=C4[C@H](C[C@H](O)C(=O)C4(C)C)[C@]3(C)C(=O)C[C@]12C`?
HT1080 IDH1KD tx: 0.033µM*; MCF10A rereplic: inconclusive; HT1080NT lethal: 0.082µM*; KB-V1 MDR tox: 8.2µM*; KB-3-1 cytotox: 0.15µM*; SW480 rerep: inconclusive

How did CCCC(C)(COC(N)=O)COC(=O)NC1CC1 (stereo unspecified) do in these assays?
MCF10A rereplic: -5%; SW480 rerep: -1%

Results for COP(=S)(OC)Oc1ccc(S(=O)(=O)N(C)C)cc1 ?
MCF10A rereplic: 1%; SW480 rerep: -11%

What do the screens show for `COC(=O)C1=C(c2cc3ccccc3o2)C[C@@H]2CC[C@H]1N2C(=O)N1CCCC1`?
HT1080 IDH1KD tx: 0%; MCF10A rereplic: -8%; HT1080NT lethal: 4%; KB-V1 MDR tox: inactive; KB-3-1 cytotox: inconclusive; SW480 rerep: -2%

How did Cc1ccc(N/N=C/c2c(O)n(-c3ccccc3)c(=O)[nH]c2=O)cc1 do in these assays?
HT1080 IDH1KD tx: 2.9µM*; MCF10A rereplic: 0%; HT1080NT lethal: inconclusive; KB-V1 MDR tox: inactive; KB-3-1 cytotox: inactive; SW480 rerep: -5%

Results for CCCCn1c(N)c(C(=O)OCC2CCCO2)c2nc3ccccc3nc21 (stereo unspecified) ?
HT1080 IDH1KD tx: -17%; MCF10A rereplic: 1%; HT1080NT lethal: inconclusive; KB-V1 MDR tox: inactive; KB-3-1 cytotox: inactive; SW480 rerep: -2%

Results for CCc1ccc2c(c1)Sc1ccccc1CC2N1CCN(C)CC1 (stereo unspecified) ?
HT1080 IDH1KD tx: -27%; MCF10A rereplic: inconclusive; HT1080NT lethal: -19%; KB-V1 MDR tox: inactive; KB-3-1 cytotox: inactive; SW480 rerep: 26µM*

Results for Cc1ccc(S(=O)(=O)Nc2ccc3ncccc3c2[N+](=O)[O-])cc1 ?
HT1080 IDH1KD tx: -5%; MCF10A rereplic: inconclusive; HT1080NT lethal: -3%; KB-V1 MDR tox: 21µM*; KB-3-1 cytotox: 18µM*; SW480 rerep: inconclusive

What do the screens show for `Clc1ccccc1CN1CCN(c2ccccc2)CC1`?
HT1080 IDH1KD tx: -13%; MCF10A rereplic: inconclusive; HT1080NT lethal: 2%; KB-V1 MDR tox: inactive; KB-3-1 cytotox: inactive; SW480 rerep: inconclusive

Results for O=C(NN=Cc1ccc(N(CCCl)CCCl)cc1)c1cc(=O)[nH]c(=O)[nH]1 ?
HT1080 IDH1KD tx: -12%; MCF10A rereplic: inconclusive; HT1080NT lethal: -9%; KB-V1 MDR tox: inactive; KB-3-1 cytotox: inactive; SW480 rerep: 7.3µM*

What do the screens show for `CCOP(=O)(OCC)OCC`?
HT1080 IDH1KD tx: 4%; MCF10A rereplic: -2%; HT1080NT lethal: 0%; KB-V1 MDR tox: inactive; KB-3-1 cytotox: inactive; SW480 rerep: 0%

What do the screens show for `CC1CN(C(=O)c2ccc(S(=O)(=O)Nc3ccccc3F)cc2)CC(C)O1` (stereo unspecified)?
HT1080 IDH1KD tx: 0%; MCF10A rereplic: -1%; HT1080NT lethal: -11%; KB-V1 MDR tox: inactive; KB-3-1 cytotox: inactive; SW480 rerep: -70%

What do the screens show for `CCn1nc(/C=C/c2ccccc2)nc2c(=O)n(C)c(=O)nc1-2`?
HT1080 IDH1KD tx: 1.8µM*; MCF10A rereplic: 11µM*; HT1080NT lethal: 4.1µM*; KB-V1 MDR tox: inconclusive; KB-3-1 cytotox: 4.1µM*; SW480 rerep: inconclusive

How did N#CC(C#N)=NNc1ccc([N+](=O)[O-])cc1 do in these assays?
HT1080 IDH1KD tx: 16µM*; MCF10A rereplic: 18µM*; HT1080NT lethal: 21µM*; KB-V1 MDR tox: inactive; KB-3-1 cytotox: inactive; SW480 rerep: inconclusive

What do the screens show for `COc1cc(C(=O)Nc2ccc(Br)cc2C(=O)c2ccccc2Cl)cc(OC)c1OC`?
HT1080 IDH1KD tx: -8%; MCF10A rereplic: 10%; HT1080NT lethal: 1%; KB-V1 MDR tox: inconclusive; KB-3-1 cytotox: inactive; SW480 rerep: -5%

Results for O=C(CN1CCc2ccccc2C1)Nc1ccccc1N1CCCCCC1 ?
HT1080 IDH1KD tx: inconclusive; MCF10A rereplic: 13µM*; HT1080NT lethal: -22%; KB-V1 MDR tox: inconclusive; KB-3-1 cytotox: inconclusive; SW480 rerep: inconclusive

How did c1ccc(CCN2CCCCC2)cc1 do in these assays?
KB-V1 MDR tox: inactive; KB-3-1 cytotox: inactive

How did CCOC(=O)C(NC(=O)C(Cc1ccc(N(CCCl)CCCl)cc1)NC(C)=O)C(C)C (stereo unspecified) do in these assays?
HT1080 IDH1KD tx: 1%; MCF10A rereplic: -4%; HT1080NT lethal: 20%; KB-V1 MDR tox: inactive; KB-3-1 cytotox: inactive; SW480 rerep: -3%

What do the screens show for `CC(C)c1ccc(NC(=O)CN2C(=O)CN=C(c3ccccc3)c3ccccc32)cc1`?
KB-V1 MDR tox: inactive; KB-3-1 cytotox: inactive

What do the screens show for `COc1ccc(C(c2nnnn2-c2ccc3c(c2)OCCO3)N2CCC(n3c(=O)[nH]c4ccccc43)CC2)cc1` (stereo unspecified)?
HT1080 IDH1KD tx: 15µM*; HT1080NT lethal: 18µM*; KB-V1 MDR tox: inconclusive; KB-3-1 cytotox: inconclusive

How did C[C@@H]1O[C@@H](O[C@H]2C[C@@H](O)[C@]3(CO)[C@H]4[C@H](O)C[C@]5(C)[C@@H](C6COC(=O)C6)CC[C@]5(O)[C@@H]4CC[C@]3(O)C2)[C@H](O)[C@H](O)[C@H]1O (stereo partly specified) do in these assays?
HT1080 IDH1KD tx: 0.82µM*; MCF10A rereplic: inconclusive; HT1080NT lethal: 1.8µM*; KB-V1 MDR tox: 1.6µM*; KB-3-1 cytotox: inconclusive; SW480 rerep: 5.2µM*

How did CCN1C(=NCCOC)N[C@@H](c2cccc(F)c2)C(C(=O)OC)=C1C do in these assays?
HT1080 IDH1KD tx: -1%; MCF10A rereplic: -31%; HT1080NT lethal: -10%; KB-V1 MDR tox: inconclusive; KB-3-1 cytotox: inactive; SW480 rerep: -24%[9.22 µM]

Results for Cc1cc(-n2c(/C=C/c3ccc(Br)s3)nc3ccccc3c2=O)ccc1Br ?
KB-V1 MDR tox: inconclusive; KB-3-1 cytotox: inactive

Bioassay records as filed in PubChem.
